Rows were chosen to be rich in hits. Some 4.2% of all compounds tested hit in one or more screens of this group.
GDH-TPI counter-1 = GDH-TPI coupled enzyme inhibition counter-screen. 1.2% of 360,000 active. GDH-TPI coupled enzyme counterscreen, NADH absorbance. inhibition, % at 4.8 µM. AID 588335; in the data active = inhibition above about 30%;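 also: 0% = DMSO wells and 100% = wells lacking the enzyme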
RecA splice inh = inhibitors of M. tuberculosis RecA intein splicing; P9WHJ3; cell-free RecA intein splicing, fluorescence; inhibition, % (test concentration not listed); 0.75% of 290,000 active; in the data active = inhibition above about 30%;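 also: 0% = vehicle wells and 100% = reference inhibitor control wells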
Target sequence (P9WHJ3 whole entry, looked up, canonical isoform): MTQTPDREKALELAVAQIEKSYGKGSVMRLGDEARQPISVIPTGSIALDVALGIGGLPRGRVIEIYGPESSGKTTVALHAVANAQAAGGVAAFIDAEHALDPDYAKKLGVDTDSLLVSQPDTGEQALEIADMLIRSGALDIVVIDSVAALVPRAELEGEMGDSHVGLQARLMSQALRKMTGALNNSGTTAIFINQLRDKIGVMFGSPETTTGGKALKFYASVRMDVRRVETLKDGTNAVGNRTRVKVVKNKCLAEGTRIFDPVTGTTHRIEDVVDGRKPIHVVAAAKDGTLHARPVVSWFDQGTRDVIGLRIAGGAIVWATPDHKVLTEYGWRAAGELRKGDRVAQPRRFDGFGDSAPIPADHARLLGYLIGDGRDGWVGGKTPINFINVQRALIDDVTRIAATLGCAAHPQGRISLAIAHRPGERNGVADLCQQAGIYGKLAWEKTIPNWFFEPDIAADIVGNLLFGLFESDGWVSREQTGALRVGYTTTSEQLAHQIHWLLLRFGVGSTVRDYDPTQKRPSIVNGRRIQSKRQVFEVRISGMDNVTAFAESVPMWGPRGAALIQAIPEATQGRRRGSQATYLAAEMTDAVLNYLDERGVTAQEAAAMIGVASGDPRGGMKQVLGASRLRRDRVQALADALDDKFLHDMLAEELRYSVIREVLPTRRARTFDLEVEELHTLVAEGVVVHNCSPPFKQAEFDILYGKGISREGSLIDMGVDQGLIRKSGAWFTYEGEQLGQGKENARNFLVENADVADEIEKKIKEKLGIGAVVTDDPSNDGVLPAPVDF
Mtb FBA inh = inhibits M. tuberculosis FBA enzyme | purified M. tuberculosis FBA, fluorescence read-out | inhibition, % at 1 µM | 2.3% of 360,000 active | AID 588726;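 also: 0% = vehicle and 100% = reference inhibitor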
CCHF vOTU inh = CCHFV vOTU protease inhibition; 0.55% of 370,000 active; inhibition, % at 11.5 µM; Pep-AMC fluorescence; in the data active = inhibition above about 30%; also: 0% = vehicle wells with enzyme and 100% = no enzyme wells
Mtb FBA inh conf = Mtb FBA inhibition, confirmed. shares compounds with Mtb FBA inh. purified M. tuberculosis FBA, fluorescence read-out. inhibition, % at 1 µM. 78% of 5,600 active;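 also: 0% = vehicle wells and 100% = reference inhibitor wells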
GDH-TPI counter-2 = counter-screen for M. tuberculosis FBA inhibitors: GDH-TPI coupled enzyme inhibition. AID 652141. shares compounds with Mtb FBA inh. inhibition, % at 1 µM. 81% of 5,600 active. GDH-TPI coupled enzyme counterscreen, fluorescence; in the data active = inhibition above about 10%
Numbers without * were called inactive. Rule as the data show it, unless noted: active = inhibition above about 27%; inactive = the rest.

CCC(=O)NCCCNc1nc2c(C)cccc2cc1C#N was read as GDH-TPI counter-1 -3, Mtb FBA inh 38*, CCHF vOTU inh -31, Mtb FBA inh conf 142* and GDH-TPI counter-2 102*.
`Cc1ccccc1N1C(=O)C(Cl)=C(N2CCCCCC2)C1=O` gave GDH-TPI counter-1 -2, RecA splice inh 8, Mtb FBA inh -7 and CCHF vOTU inh 4.
For C#CCCCN([C@@H](CC(C)C)C(=O)OC)S(=O)(=O)c1ccc(F)cc1Br the results were CCHF vOTU inh 7.
For Cn1cc(-c2nc3ccccc3[nH]2)c2ccccc21 the results were GDH-TPI counter-1 19, RecA splice inh 2, Mtb FBA inh 44*, CCHF vOTU inh -9, Mtb FBA inh conf 2 and GDH-TPI counter-2 6.
O=C(O)c1cc(O)ccc1O was read as GDH-TPI counter-1 4, Mtb FBA inh 87*, CCHF vOTU inh -34, Mtb FBA inh conf 4 and GDH-TPI counter-2 -5.
Screening Cc1cc(C(=O)COC(=O)C23CC4CC(CC(O)(C4)C2)C3)c(C)n1C returned GDH-TPI counter-1 6, Mtb FBA inh 3 and CCHF vOTU inh 5.
`COC(=O)c1cc2c(s1)-c1ccc(OC)cc1CC2` gave GDH-TPI counter-1 18, RecA splice inh -7, Mtb FBA inh 109*, CCHF vOTU inh -224, Mtb FBA inh conf 107* and GDH-TPI counter-2 94*.
CCOc1ccc(N(CC(=O)Nc2cccc(C)c2C)S(=O)(=O)c2c(C)[nH]c(=O)[nH]c2=O)cc1 was read as GDH-TPI counter-1 1, RecA splice inh 6, Mtb FBA inh 1 and CCHF vOTU inh -2.
Cc1c(Cl)cccc1NC(=O)CC1SCCNC1=O (stereo not given) was read as GDH-TPI counter-1 4, RecA splice inh -2, Mtb FBA inh 2 and CCHF vOTU inh -4.
COc1ccc(-c2coc3c(CN4CCCCC4C)c(O)ccc3c2=O)cc1 (stereo not given) was read as GDH-TPI counter-1 -2, RecA splice inh -2, Mtb FBA inh 78*, CCHF vOTU inh -114, Mtb FBA inh conf 70* and GDH-TPI counter-2 46*.
`O=C(CCS(=O)(=O)c1ccc(Br)cc1)N1CCN(c2ccccc2)CC1` gave GDH-TPI counter-1 6, Mtb FBA inh 73*, CCHF vOTU inh 0, Mtb FBA inh conf 69* and GDH-TPI counter-2 62*.
`COc1cc(OC)c(NC(=O)c2csc(C)c2)cc1Cl` gave GDH-TPI counter-1 5, RecA splice inh -1, Mtb FBA inh 0 and CCHF vOTU inh 7.
COc1ccc(CNC(=O)COc2cc3c(c4oc(=O)cc(C)c24)CCC(C)(C)O3)cc1OC was read as GDH-TPI counter-1 14, RecA splice inh 2, Mtb FBA inh 39*, CCHF vOTU inh -7, Mtb FBA inh conf 54* and GDH-TPI counter-2 38*.
Screening CCOC(=O)COc1ccc(C2CC(C)=NN2c2ccccc2)cc1 (stereo not given) returned GDH-TPI counter-1 1, RecA splice inh 4, Mtb FBA inh 12 and CCHF vOTU inh -6.
For O=C(CN1C(=O)c2ccccc2C1=O)Nc1ccc(-c2nc3ccccc3o2)cc1 the results were GDH-TPI counter-1 5, RecA splice inh -1, Mtb FBA inh 3 and CCHF vOTU inh -2.
Screening O=S1(=O)C=CCN1Cc1cn(Cc2cccc(Cl)c2)nn1 returned CCHF vOTU inh -8.
`CC(=O)N(Cc1ccccc1)c1c(N)nc(N)[nH]c1=O` gave GDH-TPI counter-1 0, RecA splice inh 0, Mtb FBA inh 2 and CCHF vOTU inh -11.
Screening O=S(=O)(c1ccccc1)C(Br)S(=O)(=O)c1ccccc1 returned GDH-TPI counter-1 -1, Mtb FBA inh 4 and CCHF vOTU inh -8.
Screening CC(C)(C)n1nnnc1CN(Cc1ccco1)Cc1cc2cc3c(cc2[nH]c1=O)OCO3 returned GDH-TPI counter-1 21, RecA splice inh -2, Mtb FBA inh 46*, CCHF vOTU inh -26, Mtb FBA inh conf 11 and GDH-TPI counter-2 -4.
For CC1CN(Cc2c(O)ccc3c(=O)c(-c4ccccc4)coc23)CC(C)O1 (stereo not given) the results were GDH-TPI counter-1 25, RecA splice inh -3, Mtb FBA inh 90*, CCHF vOTU inh -75, Mtb FBA inh conf -6 and GDH-TPI counter-2 -6.
Screening CC(=O)c1sc(Nc2nc3ccc(F)cc3s2)nc1C returned GDH-TPI counter-1 4, RecA splice inh -1, Mtb FBA inh 27*, CCHF vOTU inh 26, Mtb FBA inh conf active and GDH-TPI counter-2 161*.

Source: PubChem
